From PubChem BioAssay AID720711 (National Center for Advancing Translational Sciences (NCATS), 2013)
About 290 (0.081%) of roughly 360,000 compounds were called active. Calls follow the shape of the dose curve; as a rule, active = well fitted activation curve with a large enough effect; inconclusive = small, poorly fitted or top-dose-only effect; inactive = no such curve, though single readings can be large or run the other way. The entries come from a sample that favours actives as a whole.

molecular target: Rap guanine nucleotide exchange factor 4 (Homo sapiens) (UniProt Q8WZA2); assay: qHTS for Agonist of cAMP-regulated guanine nucleotide exchange factor 4 (EPAC2): primary screen; details: biochemical qHTS; Potency: EPAC2 activation; series mostly up to 154 µM; activation: at the top concentration; also: nearly all actives have a fitted effect of over 50% in size
Sequence (Q8WZA2 whole entry, looked up): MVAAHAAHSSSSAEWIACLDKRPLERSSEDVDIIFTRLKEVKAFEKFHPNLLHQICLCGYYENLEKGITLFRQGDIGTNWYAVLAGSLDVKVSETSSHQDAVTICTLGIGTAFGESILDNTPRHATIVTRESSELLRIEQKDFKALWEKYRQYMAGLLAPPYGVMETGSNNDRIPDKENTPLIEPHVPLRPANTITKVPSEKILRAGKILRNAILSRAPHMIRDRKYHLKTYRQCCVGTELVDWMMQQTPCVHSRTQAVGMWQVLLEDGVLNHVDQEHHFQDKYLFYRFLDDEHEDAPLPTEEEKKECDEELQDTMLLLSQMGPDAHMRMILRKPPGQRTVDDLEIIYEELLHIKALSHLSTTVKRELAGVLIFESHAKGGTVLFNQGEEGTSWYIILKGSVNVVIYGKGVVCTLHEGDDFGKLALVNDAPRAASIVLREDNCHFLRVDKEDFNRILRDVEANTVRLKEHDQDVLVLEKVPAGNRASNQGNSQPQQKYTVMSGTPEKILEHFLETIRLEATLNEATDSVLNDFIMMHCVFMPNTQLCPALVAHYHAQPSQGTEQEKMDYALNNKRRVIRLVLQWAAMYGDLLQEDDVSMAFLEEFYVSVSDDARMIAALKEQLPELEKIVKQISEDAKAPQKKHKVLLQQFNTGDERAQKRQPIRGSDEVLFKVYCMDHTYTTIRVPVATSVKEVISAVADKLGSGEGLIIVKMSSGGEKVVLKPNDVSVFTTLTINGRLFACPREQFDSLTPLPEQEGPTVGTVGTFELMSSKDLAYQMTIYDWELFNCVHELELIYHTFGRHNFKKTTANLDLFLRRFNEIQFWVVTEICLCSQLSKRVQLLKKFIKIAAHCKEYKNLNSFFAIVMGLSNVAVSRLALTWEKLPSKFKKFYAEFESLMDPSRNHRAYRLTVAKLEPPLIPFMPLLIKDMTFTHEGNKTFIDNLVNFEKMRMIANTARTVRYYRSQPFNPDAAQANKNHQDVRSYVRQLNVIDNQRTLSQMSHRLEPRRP
Description: In multi-cellular eukaryotic organisms, the effects of cAMP are transduced by two ubiquitously-expressed intracellular cAMP receptors, the classic protein kinase A/cAMP-dependent protein kinase (PKA/cAPK) and the more recently discovered exchange protein directly activated by cAMP/cAMP-regulated guanine nucleotide exchange factor (EPAC/cAMP-GEF). Both PKA and EPAC are ubiquitously expressed in all tissues, and an increase in intracellular cAMP levels will lead to the activation of both PKA and EPAC. Therefore, careful dissections of the individual role and relative contribution of EPAC and PKA within the overall cAMP signaling in various model systems are critical for further elucidating the mechanism of cAMP signaling. To date no EPAC-specific antagonists and agonist, as well as isoform-specific agonists have been reported, and developing EPAC-specific pharmacological probes to determine the physiological functions that EPAC play in the overall cAMP-mediated signaling remains a major challenge within the research field. Furthermore, identified regulators of EPAC may lead to new mechanism-based therapeutic strategies specifically targeting the EPAC / cAMP-signaling components as EPAC has been implicated to play important roles in major human pathological conditions such as diabetes, heart disease, and cancer.
This qHTS will be used to screen the Molecular Libraries Small Molecule Repository (MLSMR) as a concentration-titration series using the NCGC unique quantitative screening (qHTS) platform to find activators for EPAC2. In addition, this assay will also be used as a counterscreen for the EPAC1 qHTS. This fluorescent based assay is developed and validated for EPAC2 that measures exchange using EPAC effector Rap1 complex with BODIPY-GDP, a GDP analog with a tethered fluorophores. Activators are identified by monitoring the change in fluorescence signal as the exchanged free BODIPY-GDP has a reduced fluorescence compared to Rap1-bound BODIPY-GDP. […] in signal (activation) is the desired outcome for the EPAC2 agonist while no activity in this assay is desired for the EPAC1 agonist counterscreen.
[1] de Rooij, J., Zwartkruis, F. J., Verheijen, M. H., Cool, R. H., Nijman, S. M., Wittinghofer, A., and Bos, J.L. (1998) Nature 396, 474-477
[2] Kawasaki, H., Springett, G. M., Mochizuki, N., Toki, S., Nakaya, M., Matsuda, M., Housman, D. E., and Graybiel, A. M. (1998) Science 282, 2275-2279
NIH Chemical Genomics Center [NCGC]
NIH Molecular Libraries Probe Centers Network [MLPCN]
Assay Submitter (PI): Xiaodong Cheng, The University of Texas, Medical Branch
Briefly, three uL of reagents (100 nM EPAC2, 250 nM RAP1B-BODIPY-GDP, 50 uM GDP) were dispensed into a 1536-well Greiner black solid-bottom medium binding assay plate. Controls and test compounds (23 nL) were transferred to the plate via a Kalypsys pin tool equipped with a 1536-pin array. The plates were centrifuged at 1,000 rpm for 15 seconds followed by 5 minute incubation at room temperature. The assay plates were read at 5 minute intervals for 30 minutes in the ViewLux plate reader using 480nm excitation and 540nm emission filters. The results were normalized to the agonist positive control of 6.5 mM cAMP.
Potency is read from the fitted curve at half-maximal effect.

Potency, active:
COc1ccc(C(=O)Nc2nc(-c3ccc(OC)cc3)c(-c3ccc([N+](=O)[O-])cc3)s2)cc1 112 µM
C[n+]1ccc(/C=C/c2c[nH]c3ccccc23)cc1 100 µM
Cc1ccc(CNC(=O)c2cccc3c2C(=O)c2ccc(N4CCC(C)CC4)cc2S3(=O)=O)cc1 89.1 µM
CCN(CC)c1ccc2oc(=O)c(C)nc2c1 100 µM

activation, inactive:
Cc1sc2ncn(CC(=O)NCCN(C)C)c(=O)c2c1S(=O)(=O)N1CCC(C)CC1 1.43%
CC(C(=O)NC1CCCC1)N(c1ccc(Oc2ccccc2)cc1)S(C)(=O)=O (stereo not given) 9.13%
Cc1cccc(OCc2nnc(SCc3nc4cc(C(F)(F)F)ccc4c(=O)[nH]3)o2)c1 -6.74%
CC1Cc2ccccc2N1S(=O)(=O)c1c(N)n(C)c(=O)n(C)c1=O (stereo not given) 2%
COc1ccc(-c2[nH][nH]c(=O)c2NC(=O)c2ccc([N+](=O)[O-])cc2)cc1 2.41%
O=C(CNC(=O)c1ccccc1F)OCC(=O)c1c[nH]c2ccccc12 -5.16%
O=C(C1CCC1)N1CCN(S(=O)(=O)c2ccc([N+](=O)[O-])cc2)CC1 4.71%
COc1ccc(CNC(=O)c2ccc(-c3cccnc3)c3ccoc23)cc1OC 5.81%
CC(C)C(NC(=O)OCc1ccccc1)C(=O)OCC(=O)N1C(C)CCCC1C (stereo not given) 11.3% [at 15.6 µM, 100% = 6.5 mM cAMP response]
Cc1nc2ccc(S(=O)(=O)N(C)CC(=O)NC(C)c3ccccc3)cc2s1 (stereo not given) -5.42%
COCCN1CCN(C(=O)c2cc(COc3ccc(F)cc3Cl)on2)CC1 -3.51%
CCN(CC(=O)Nc1cccc(S(N)(=O)=O)c1)Cc1nc2ccccc2c(=O)[nH]1 5.9%
Cc1nn(C(C)C(=O)NCCC2=CCCCC2)c(=O)c2nn(-c3ccccc3)c(C)c12 (stereo not given) 7.66%
CCC1C(C#N)=C(SC)NC2=C1C(=O)CC(C)(C)C2 (stereo not given) -8.31%
O=[N+]([O-])c1ccc(CN2CC(N3CCC(c4ccccc4)CC3)CS2(=O)=O)cc1 (stereo not given) 12.6%
COc1ccc(S(=O)(=O)NC(CC(=O)NCc2ccccc2OC)c2ccco2)cc1 (stereo not given) -3.25%
Cc1ccc(S(=O)(=O)CCC(=O)OCc2ccccc2)cc1 7.04%
CN1C(CC(=O)Nc2ccc(Br)cc2)c2ccccc2CC1(C)C (stereo not given) 2.28%
C=C1C(=O)OC2C1CCC(C)=CCCC1(C)OC21 (stereo not given) 8.7%
CCCN(CC(=O)Nc1ccc(C(N)=O)cc1)CC(=O)Nc1ccccc1C 3.61%
CCC(C(=O)NCCC(C)C)N(Cc1ccccc1Cl)C(=O)c1snc(C(N)=O)c1N (stereo not given) 24%
O=C1CCc2cc(S(=O)(=O)N3CCC(C(=O)NCc4ccccc4Cl)CC3)ccc2N1 -0.988%
CC(=O)Oc1ccc(-c2cccc(C(=O)N3CCCCC3)c2)cc1 4.17%
CC(=O)[C@@]12O[C@@H]1C[C@H]1[C@@H]3CC[C@H]4C[C@@H](O)CC[C@]4(C)[C@H]3CC[C@@]12C 7.28%
N#CCCn1cnc2ccccc21 5.55%
Cc1cc(C)c(S(=O)(=O)N2C=CC(C(F)(F)F)=NCC2)c(C)c1 6.38%
COc1ccc(S(=O)(=O)NCC(c2ccco2)N2CCOCC2)cc1 (stereo not given) 11.6%
CC(=O)NC12CC3CC(C1)CC(C(=O)N1CCN(S(=O)(=O)c4cccs4)CC1)(C3)C2 -5.25%
O=C(COC(=O)c1c(Cl)cccc1Cl)Nc1cccc(S(=O)(=O)NC2=NCCCCC2)c1 5.96%
CCc1noc(C)c1C(=O)N1CCCC(N2CCN(c3ccc(F)cc3)CC2)C1 (stereo not given) 7.4%
COC(=O)c1ccc([C@@H](O)[C@H](C)C(=O)CC(=O)OC(C)(C)C)cc1 7.76%
COc1ccc(NS(=O)(=O)c2cc(NC(=O)CC(=O)c3ccc([N+](=O)[O-])cc3)ccc2C)cc1 -1.43%
CCn1cc(NC(=O)Nc2ccc(OC)c(OC)c2)c(C(N)=O)n1 -3.89%
COc1cccc(N(CC(=O)NC2CCCC2)C(=O)CCCC(=O)Nc2ccccn2)c1 9.06%
COC(=O)[C@]12CCCCC=C1N(Cc1ccco1)C(=O)[C@H](CC(=O)NCCCCc1ccccc1)C2 5.99%
Cc1nnc(N(Cc2ccco2)C(=O)c2ccno2)s1 2.05%
CN(CCOc1ccc(Br)cc1)CC(=O)Nc1cccc(S(=O)(=O)NC2=NCCC2)c1 8.89%
O=C(Cn1nnc2ccccc2c1=O)NCc1ccc(Cl)cc1 6.7%
CCN=C1S/C(=C\c2cc(Br)ccc2OCC(=O)OCC)C(=O)N1CC -3.99%
CN(CCc1ccccn1)C(=O)c1ccc(OC2CCN(CCc3ccccc3)CC2)cc1 -1.49%
COc1cc(C(=O)NCC(=O)NCCSc2ccc(Br)cc2)cc(OC)c1OC 1.02%
CC(C)N1C(=S)SC(C)(C)C1n1oc(=O)n(-c2ccc(Cl)c(Cl)c2)c1=O (stereo not given) 16.2%
CCOC(=O)NC(C(F)(F)F)(C(F)(F)F)P(=O)(c1ccccc1)c1ccccc1 3.46%
CCOc1ccccc1Nc1nnc(SCC(=O)NCC2CCCO2)s1 (stereo not given) -2.02%
Cc1cc2c(cc1C)NC(c1ccccn1)C1=C(CC(C)(C)CC1=O)N2 (stereo not given) 0% [at 15.6 µM, 100% = 6.5 mM cAMP response]
Cc1cc(Cl)c2oc(C(=O)N3CCC(O)(c4ccccc4)CC3)c(C)c2c1 3.33%
